# Screens: PubChem BioAssay, National Center for Advancing Translational Sciences (NCATS)
# L3MBTL1 block: inhibitors of human L3MBTL1. Q9Y468. AlphaScreen L3MBTL1–H3K9me1 peptide binding. Potency, µM (highest dose often 57.1 µM), for the others: at the top dose activity, negative = inhibition, most hits filed as inhibitors. actives 0.66% (n = 230,000). AID 485360; further: on the % scale 0 is the no-effect control and ±100 the full control effect; nearly all actives have a fitted effect of over 60% in size
#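 L3MBTL1 50 nM + b-AHA-H3(1-15)K9me1 75 nM, 30 min RT; compound added, 30 min RT; streptavidin donor/Ni-chelate acceptor beads 10 ug/mL each final, 30 min RT dark; AlphaScreen read.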
# HP1b chromo inh: blocks HP1-beta chromodomain binding to methylated histone tails; P83916; AlphaScreen HP1-beta / biotin-H3K9me3 peptide binding; Potency, µM (highest dose often 114 µM), for inactives: at the top dose activity change, negative = inhibition, most hits filed as inhibitors; actives 0.56% (n = 390,000); AID 540317; further: nearly all actives have a fitted effect of over 70% in size
# Target sequence (P83916 whole entry, looked up): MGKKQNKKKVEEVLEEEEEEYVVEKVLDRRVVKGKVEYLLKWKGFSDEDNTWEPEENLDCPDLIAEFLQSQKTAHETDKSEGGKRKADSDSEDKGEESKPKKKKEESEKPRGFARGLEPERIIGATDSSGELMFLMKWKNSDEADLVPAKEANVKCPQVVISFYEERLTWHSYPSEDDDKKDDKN
#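 AlphaScreen: HP1-beta (50 nM) preformed 30 min with biotin-H3(1-18)K9me3 peptide (50 nM) in PBS pH 7.4, 0.01% Tween-20. Compound added for 30 min at RT, then streptavidin donor/nickel chelate acceptor beads (10 ug/mL) for 30 min.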
# JMJD2A Tudor: blocks the human JMJD2A Tudor domain; AlphaScreen JMJD2A-Tudor / H3K4me3 peptide binding; Potency, µM (top dose mostly 114 µM), for inactives: at the top dose activity change, negative = inhibition, hits mostly inhibitors; O75164; actives 4.4% (n = 390,000); further: on the % scale 0 is the no-effect control and ±100 the full control effect; nearly all actives have a fitted effect of over 50% in size
# Sfp inh: inhibitors of Bacillus subtilis Sfp phosphopantetheinyl transferase; Q9F4F7; AID 1490; Potency, µM, without a hit: largest response in the series, negative = inhibition, usual class: inhibitors; Biochemical Sfp PPTase activity, qHTS; actives 3.5% (n = 310,000);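 further: the enzyme is Sfp with the accession as filed and its product quenches rhodamine fluorescence; 0% = enzyme reaction without inhibitor and -100% = no enzyme wells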
#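 Reaction rates are the 30-min fluorescence difference (ex 525, em 598 nm) in wells containing 15 nM Sfp, 5 uM rhodamine-CoA and 12.5 uM BHQ-2-YbbR at pH 7.6 with 10 mM MgCl2.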
# BAZ2B inh: blocks human BAZ2B; AlphaScreen BAZ2B-H3K14Ac peptide displacement; Potency, µM (titrated, usually from 114 µM), inactives show top-dose activity change, negative = inhibition, most hits filed as inhibitors; actives 4.4% (n = 360,000); further: on the % scale 0 is the no-effect control and ±100 the full control effect; nearly all actives have a fitted effect of over 60% in size
#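 BAZ2B (50 nM) with biotin-H3(5-23)K14Ac peptide (50 nM) in PBS pH 7.4, 0.01% Tween-20, preformed 30 min, then compound 30 min at room temperature; top concentration 110uM. AlphaScreen streptavidin donor/nickel chelate acceptor beads (10 ug/mL final), 20 min dark, signal read.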
# G9a block: inhibitors of human histone lysine methyltransferase G9a; G9a H3K9 monomethylation, AlphaScreen, 2 h; actives 8.8% (n = 350,000); Potency, µM (series often up to 102 µM), for inactives: at the highest dose activity, negative = inhibition, hits mostly inhibitors; Q96KQ7; AID 504332; further: on the % scale 0 is the no-effect control and ±100 the full control effect; nearly all actives have a fitted effect of over 75% in size
# Target sequence (Q96KQ7 913-1193 limits assumed): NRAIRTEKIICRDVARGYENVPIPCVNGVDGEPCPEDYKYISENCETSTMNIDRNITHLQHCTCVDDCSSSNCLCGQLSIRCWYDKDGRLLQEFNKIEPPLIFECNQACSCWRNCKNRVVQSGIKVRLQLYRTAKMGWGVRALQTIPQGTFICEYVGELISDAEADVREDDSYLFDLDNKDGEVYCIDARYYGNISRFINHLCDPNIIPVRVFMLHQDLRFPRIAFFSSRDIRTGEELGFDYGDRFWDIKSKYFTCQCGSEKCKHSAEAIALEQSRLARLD
#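 Compounds were preincubated with 20 nM G9a for 15 min, after which biotinylated H3K9 peptide (500 nM) and SAM (20 uM) started a 2 h room-temperature reaction. Monomethylated product was quantified by antibody-based AlphaScreen chemiluminescence.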
# * marks the source's active call; other numbers are inactive results; u = inconclusive; x = no result shown; ! = not confirmed by another sample; [ ] = dose if it differs, or a comment. An excerpt weighted towards active compounds, which were near 12% of everything screened. The call rests on the fitted dose curve; in most records, active means well fitted curve in the direction sought with a large enough effect; inconclusive means small, poorly fitted or top-dose-only effect, or another doubt; inactive means no such curve, though single readings can be large; an effect the other way counts as inactive or inconclusive. Potency means the concentration at half of the fitted maximal effect.
SMILES,L3MBTL1 block,HP1b chromo inh,JMJD2A Tudor,Sfp inh,BAZ2B inh,G9a block
COc1cc(OC)cc(C(=O)NCc2n[nH]c(=S)n2-c2ccccc2)c1,45.0%,18.1%,7.94µM*,89.1µM*,10.1%,7.3%[0.0925 µM]
CCc1cccc(CC)c1NC(=O)CSc1nc2ccc(N3C(=O)C4C(C3=O)[C@H]3C=C[C@@H]4C3)cc2s1 (some centres undefined),3.2%,-14.8%,-18.8%,-4.9%,-35.0%,1.41µM*
COc1ccc(N2CCN(C(=O)c3ccc(Br)cc3)CC2)c([N+](=O)[O-])c1,-18.2%,u,79.4µM*,7.2%,25.1µM*,44.7µM*
COc1cc(Cl)cc(NC(=O)CCN2CCN(C)CC2)c1,6.4%,23.6%,-16.4%,-15.5%,-5.8%,50.1µM*
CCc1cccc(C)c1NC(=O)CSc1nc2ccc(N3C(=O)c4ccccc4C3=O)cc2s1,0.5%,40.3%,-6.2%,-3.4%,3.3%,x
O=c1oc2ccc(Cl)cc2nc1/C=C(\O)c1cccs1,x,-0.9%,u,u,50.1µM*,3.16µM*
CCSc1ccccc1C(=O)N1CCN(c2nc3ccccc3s2)CC1,x,-1.4%,-23.7%,x,u,-8.3%[59 µM]
COc1c(C)cc(S(=O)(=O)NCc2ccccn2)c(C)c1C,-1.1%[2.29 µM],30.8%,25.1µM*,4.0%,3.9%,-13.9%[0.501 µM]
O=C(CN1C(=O)CC(c2ccco2)Sc2ccccc21)Nc1ccc(Br)cc1 (centres undefined),x,6.0%,-18.9%,x,-3.3%,2.5%[59 µM]
N#CN=c1snc(-c2ccccc2)n1-c1ccc(Br)cc1,x,22.6%[57 µM],-20.0%[57.1 µM],x,x,x
c1ccc(-c2nnc(SCc3nnc(-c4cccs4)o3)o2)cc1,x,25.8%,-12.3%,-8.2%,50.1µM*,u
CCc1ccc(NC(=O)C(C)n2nnc3sc(-c4ccccc4)cc3c2=O)cc1 (centres undefined),x,-14.3%,-28.0%,x,-7.6%,3.55µM*
CCOC(=O)c1cnc2c(C)cc(C)cc2c1Nc1ccc(OCc2ccccc2)cc1,x,34.6%,-10.5%,x,-15.3%,1.4%[59 µM]
Cc1cc(C(=O)NNC(=O)COc2ccccc2Cl)n[nH]1,x,29.2%,11.9%,-5.3%,4.4%,79.4µM*
Cc1ccc(C)c(NC(=S)NCCc2c[nH]c3ccccc23)c1,-13.1%,u,u,20.2%,44.7µM*,u
CCN(CC)c1ccc(C(=O)N2CCN(Cc3ccccc3)CC2)cc1,2.1%,-5.0%,u,0.1%,-11.6%,u
Cn1cccc1/C=N/NC(=O)Cc1ccccc1,x,-22.7%,-23.6%,-15.3%,u,x
Cc1ccccc1NC(=O)CN1CCN(C)CC1,x,28.2µM*,3.16µM*,u,28.2µM*,10µM*
Cc1nc2nc(SCC(=O)NCc3ccccc3Cl)nn2c(C)c1Cc1ccccc1,x,35.6%,-16.7%,x,-1.8%,-4.2%[59 µM]
O=C(NC1CCCCCC1)C(=S)N1CCCC1,4.1%,30.8%,-13.7%,15.5%,5.5%,x
CCOC(=O)c1c(NC(=O)c2ccccc2C)sc2c1CC(C)(C)OC2,x,45.5%,59.7%,31.6µM*,52.7%,u
COc1ccc(Cl)cc1C1CC(=O)Nc2cc3c(cc21)OCCO3 (centres undefined),x,7.7%,-18.8%,x,-38.1%,u
CCCn1c(C(C)NS(=O)(=O)c2ccccc2)n[nH]c1=S (centres undefined),x,41.0%,u,3.9%,-12.4%,20µM*
COc1ccc(OC)c(/C(C)=N/Nc2ccc(C(=O)O)cc2)c1,-16.0%,26.9%,-6.9%,-5.4%,-21.6%,14.1µM*
Cc1nn(C(C)C(=O)N/N=C/c2ccc(N(C)C)cc2)c(C)c1[N+](=O)[O-] (centres undefined),-14.3%,-2.4%,u,-12.0%,u,56.2µM*
